Pol eta inh = DNA polymerase eta (human) inhibition. Q9Y253. recombinant Pol eta, fluorescent DNA replication assay. Potency, µM (doses to about 114 µM), for the others: at the top dose activity change, negative = inhibition, hits mostly inhibitors. 390,000 compounds, 1.2% hits. AID 588591; note: potency is the fitted concentration of half-maximal effect; % is set by controls: 0 for no effect and ±100 for the full control effect
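Fluorescent replication assay: 50 nM final substrate added after a 15 min room-temperature compound preincubation with 10 nM enzyme. Signal taken at 0 min and again at 10 min.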
PI5P4Ka inh = blocks human PI5P4K alpha kinase activity | AID 652105 | max response, % | 330,000 compounds, 1.2% hits | P48426 | PI5P4Kalpha enzyme, ADP-Glo luminescence, 60 min; active compounds read low; active = max response of -50% or lower; inconclusive = between -30% and -50%; inactive = -30% or higher; note: value at the top dose of about 77 µM; % is set by controls: 0 for no effect and ±100 for the full control effect
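Reactions run in 0.038 M HEPES pH 7.4, 0.28 mM EGTA, 0.1% CHAPS and 5% DMSO, with PI5P4Kalpha, substrate, compound and 5 microM ATP final, one hour at room temperature. Readout is ADP-Glo luminescence.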
Pol iota inh = DNA polymerase iota (human) inhibition. 390,000 compounds, 1% hits. Pol iota fluorescent replication assay, 10 min. Q9UNA4. Potency, µM (series often up to 115 µM), for inactives: at the highest dose activity, negative = inhibition, actives largely listed as inhibitors; note: potency is the fitted concentration of half-maximal effect
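Fluorescent replication assay read twice, at 0 min and 10 min after adding 50 nM (final) substrate. Enzyme (10 nM) and compounds were first incubated 15 min at room temperature; enzyme-free buffer wells were negative controls.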
POLK inh = inhibitors of human DNA polymerase kappa; Q9UBT6; purified Pol kappa, fluorescent DNA synthesis assay, 10 min; Potency, µM (top dose mostly 107 µM), without a hit: at the top dose activity, negative = inhibition, most hits filed as inhibitors; 400,000 compounds, 0.53% hits; note: potency is the fitted concentration of half-maximal effect; % is set by controls: 0 for no effect and ±100 for the full control effect
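Readout: fluorescence, taken kinetically at 0 and 10 min. Conditions: 10 nM Pol kappa, 15 min RT compound preincubation, 50 nM substrate final. Controls: enzyme-free buffer wells.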
POLB inh = inhibitors of human DNA polymerase beta | Potency, µM (doses to about 114 µM), for the others: at the highest dose activity change, negative = inhibition, most hits filed as inhibitors | Pol beta primer extension/strand displacement, fluorescence kinetic | P06746 | 340,000 compounds, 1.3% hits; note: potency is the fitted concentration of half-maximal effect; % is set by controls: 0 for no effect and ±100 for the full control effect
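Values derive from four-parameter Hill fits of normalized kinetic data: reads at 0 and 10 min following addition of 50 nM substrate to 10 nM Pol beta preincubated 15 min with compound.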
WRN helicase inh = WRN helicase (human) inhibition; Q14191; WRN helicase unwinding, fluorescent forked duplex, kinetic; Potency, µM (series often up to 114 µM), for the others: at the top dose activity change, negative = inhibition, usual class: inhibitors; 360,000 compounds, 0.46% hits; note: potency is the fitted concentration of half-maximal effect; % is set by controls: 0 for no effect and ±100 for the full control effect; nearly all actives have a fitted effect of over 55% in size
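Kinetic fluorescence helicase assay: unwinding of a quenched forked DNA duplex (100 nM final) with 2 mM ATP final raises red fluorescence (525/598 nm). Compounds sat 15 min at room temperature with 20 nM WRN beforehand.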
* marks the source's active call; other numbers are inactive results; ? = inconclusive; nt = no result given; ! = a repeat was not active; [ ] = another dose, or the depositor's remark. An excerpt weighted towards active compounds, which were near 2.8% of everything screened. Unless noted, calls come from the whole dose curve; as a rule, active = well fitted curve in the direction sought with a large enough effect; inconclusive = small, poorly fitted or top-dose-only effect, or another doubt; inactive = no such curve, though single readings can be large; an effect the other way counts as inactive or inconclusive.

SMILES | Pol eta inh | PI5P4Ka inh | Pol iota inh | POLK inh | POLB inh | WRN helicase inh
COC(=O)c1c(C)nc(C)c(C(=O)OC)c1-c1ccc(OC)cc1 | 3% | 9 | 14% | -5% | 20% | -3%
N#C/C(=C/c1ccccc1)c1nn(CCO)c(N)c1C#N | -1% | -10 | 12% | -1% | 7% | -5%
C=CCSC1=N/C(=C\c2cc(OCC)c(OC(C)=O)c([N+](=O)[O-])c2)C(=O)S1 | ? | -72* | 20µM* | 32µM* | 20µM* | 16%
CN(C)c1cccc2c(S(=O)(=O)NC(=O)[C@H]3O[C@@H](n4cnc5c(N)ncnc54)[C@H](O)[C@@H]3O)cccc12 | nt | 10 | nt | nt | nt | -3%
O=C(CSc1ncnc2sc3c(c12)CCC3)Nc1ccccc1C(=O)O | ? | -84* | ? | -26% | 1% | ?
CN(C)CCOc1nc(-c2ccccc2)nc2c1oc1ccccc12 | ? | 16 | ? | -21% | 45µM* | 12%[57.1 µM]
CC1CCN(c2ccc(/C=N/n3nnnc3N)cc2[N+](=O)[O-])CC1 | -1% | nt | 5% | -3% | 0% | 6%
O=C1OC2(c3cc(I)c(O)c(I)c3Oc3c2cc(I)c(O)c3I)c2c(Cl)c(Cl)c(Cl)c(Cl)c21 | nt | nt | nt | 7.5µM* | nt | nt
CCOC(=O)c1cccc(NC(=O)c2cn(-c3cccc(OC)c3)c(=O)c3ccccc23)c1 | -19% | nt | 26% | -4% | -1% | nt
CC(NC(=O)c1ccc(Cl)s1)C1CCCO1 (stereo unspecified) | 4% | nt | 14% | -3% | 27% | -2%
NS(=O)(=O)c1ccc(CCNC(=O)COC(=O)CC(c2ccccc2)c2ccccc2)cc1 | -12% | 0 | -2% | -9% | 9% | -2%
COc1cc(CCNC2=CC(=O)c3ncccc3C2=O)ccc1O | 16µM* | 3 | 28µM* | -12% | nt | -5%
CN(CC(=O)NCc1ccco1)CC(=O)Nc1c(Cl)cccc1Cl | -5% | -3 | 16% | -8% | nt | -17%
CCN(C(=O)COC(=O)c1cc2c(s1)CCCC2)c1c(N)n(Cc2ccccc2)c(=O)[nH]c1=O | ? | ? | 45µM* | -33% | nt | -17%
Oc1cc(O)c2c(c1)O[C@H](c1ccc(O)c(O)c1)[C@H](O)C2 | -6% | -2 | 89µM* | 89µM*! | 3% | -6%
Cc1ccccc1C(=O)Nc1ccc(C(=O)N/N=C/c2ccc(F)cc2)cc1 | 4% | -7 | -6% | -13% | 40µM* | -16%
O=C(CCN1C(=O)/C(=C\c2ccccc2)SC1=S)NCCCN1CCOCC1 | 7% | 0 | 5% | -7% | 21% | 2%
CCCS(=O)(=O)N1CCN(Cc2ccccc2OCC)CC1 | -3% | 1 | 7% | -9% | 89µM* | 7%
O=C1N/C(=C\c2ccc(O)cc2)C(=O)c2ccccc21 | 25µM* | nt | 20µM* | -17% | 2% | ?
Cc1c(Cc2ccccc2)sc(NC(=O)c2ccco2)c1C(N)=O | -11% | nt | -2% | -3% | 0% | -7%
COc1cccc(CNS(=O)(=O)c2ccc(-c3cc(C(F)(F)F)on3)s2)c1 | -23% | nt | 8% | -4% | -8% | nt
COc1ccc(NS(=O)(=O)c2cc([N+](=O)[O-])ccc2NN=Cc2ccccc2OCC(=O)O)cc1 | ? | -17 | ? | -35% | nt | -4%
Cc1ccc(C)c(OCCn2ccnc2)c1 | 32µM* | -4 | 40µM* | 79µM* | 10µM* | -24%
O=C(OC1CCOC1=O)c1ccc(Cl)c(S(=O)(=O)N2CCOCC2)c1 (stereo unspecified) | 40µM* | -10 | 71µM* | ? | nt | -10%
COc1ccccc1C(=O)NC(=O)CSc1nnc(N)s1 | 79µM* | -60* | ? | -30% | nt | -14%[11.6 µM]
SMILES | Pol eta inh | PI5P4Ka inh | Pol iota inh | POLK inh | POLB inh | WRN helicase inh
NC(=O)C(CC(=O)O)NC(=O)[C@@H]1CCCNc2c(I)cc([N+](=O)[O-])cc2C(=O)N[C@@H](CO)C(=O)N[C@@H](Cc2ccc(O)cc2)C(=O)N1 (stereo partly specified) | 16µM* | 0 | ? | 50µM* | -24% | ?
Cc1nnc(N=c2ssnc2Cl)o1 | 1% | -101* | ? | -23% | nt | 0%
CCOc1cc(/C=C2\C(=N)N3N=C(S(=O)(=O)CC)SC3=NC2=O)ccc1OC(=O)c1ccco1 | ? | ? | -4% | -4% | -47% | -6%[11.6 µM]
Cc1nnn(-c2nonc2N)c1C(=O)N/N=C/c1ccccc1O | ? | -13 | ? | -18% | 45µM* | -10%
Cc1[nH]n(-c2ccccc2)c(=S)c1C=NCCCN=Cc1c(C)[nH]n(-c2ccccc2)c1=S | ? | -76* | 17% | 0% | 7% | -25%[57.1 µM]
O=C(CCNC(=O)C1CCN(S(=O)(=O)c2ccccc2)CC1)Nc1cccc(C(F)(F)F)c1 | -6% | 16 | 8% | -5% | 13% | -12%
Cc1ccc(C(O)c2ncc(-c3cccc(C(F)(F)F)c3)[nH]2)cc1F (stereo unspecified) | nt | 2 | nt | nt | nt | -10%
CCC(=O)OCOc1ccc(/C=C2/CCC(CN(C)C)C2=O)cc1 (stereo unspecified) | 13µM* | -14 | ? | -9% | nt | 11µM*
CC(=O)c1c(CC(=O)O)[nH]n(-c2nc3ccccc3s2)c1=O | 50µM* | nt | ? | ? | 32µM* | ?
O=c1cc(/N=C/c2coc3cc(Br)ccc3c2=O)[nH]c(=S)[nH]1 | 9% | -83* | ? | -20% | 18% | -29%
Cc1ccc(C2=NN(C(=O)CCCC(=O)O)C(c3ccco3)C2)cc1 (stereo unspecified) | -12% | -14 | 65% | -1% | 89µM* | -7%
COc1cccc(-n2c(SCC(=O)N3CCc4ccccc43)nnc2-c2c[nH]c3ccccc23)c1 | -4% | -1 | -1% | -3% | 0% | 4%
CCCCN1CC(C)(C)[C@H](CC(=O)NC)C1=O | -3% | 3 | nt | nt | nt | -3%
CSc1ccc(CNC(=O)C2CCC(=O)N(CCc3cccc(F)c3)C2)cc1 (stereo unspecified) | -16% | 1 | 4% | 14% | 24% | 2%
COc1ccc2nc(SC)c(C#N)cc2c1 | -1% | 1 | 89µM* | 15% | 29% | 2%
COc1ccc2[nH]c(O)c(N=NC(=O)Cc3cccs3)c2c1 | 32µM* | -69* | ? | -40% | ? | -2%[11.6 µM]
CCNc1nc(Cl)nc(-c2cn(-c3ccccc3)c3ccccc23)n1 | 3% | -8 | -18% | -8% | 79µM* | -1%
CCOc1cc(N2CCOCC2)c(OCC)cc1NC(=O)C(C)C | 8% | 3 | 35% | -12% | 8% | -4%
COC(=O)c1ccccc1NC(=O)c1cc(C)nc2c1c(C)nn2-c1ccc(C)cc1 | -16% | nt | 17% | 12% | 29% | nt

High-throughput results deposited in PubChem by National Center for Advancing Translational Sciences (NCATS).
